The other results are listed elsewhere or left out. Results filed as inconclusive are left out. Active and inactive are the calls of the source. Calls come from the whole dose curve; as a rule, active = well fitted inhibition curve with a large enough effect; inconclusive = small, poorly fitted or top-dose-only effect; inactive = no such curve, though single readings can be large or run the other way.
Test: qHTS of pediatric cancer cell lines to identify multiple opportunities for drug repurposing: Orthogonal 3D viability screen for SJ-GBM2 cells
Settings: SJ-GBM2 3D spheroid viability, PI/Hoechst imaging, 72 h
Excerpt: Drug repurposing or repositioning has been offered as a strategy for drug development in oncology programs. This approach has special potential for childhood cancers and other rare or orphan diseases, where the expected return on new drug development has been a disincentive to pharmaceuticals. […] In this project we exploit the poly-pharmacology of drugs to discover new indications via phenotypic screening of a panel of 19 well-characterized cell lines derived from solid tumors seen in children and adolescents. The goal is to identify approved drugs with previously unrecognized anticancer properties that has the potential to reveal new mechanisms and biological processes involved in carcinogenesis or drug resistance. We employed a titration-based paradigm (quantitative high-throughput screening or qHTS), where all compounds were tested at multiple concentrations for their effect on cell viability. Concentration-response curves (CRCs) were derived directly from the primary screen, and both potency and efficacy values were used to identify compounds with robust bioactivity profiles. […] These two assays will be used to validate active compounds and assess the correlation of compound's potency in 2D vs 3D cultures on selected cell lines. Assay Submitter: Nathalia J. Martinez, National Center for Advancing Translational Sciences, National Institutes of Health, Rockville, MD, USA; email: natalia.martinez@nih.gov Shen, M et al. Quantitative high-throughput phenotypic screening of pediatric cancer cell lines identifies multiple opportunities for drug repurposing. Oncotarget 2017 Dec 19;9(4):4758-4772. PMID 29435139.
The cells were obtained from University of North Carolina (UNC), Pediatric Preclinical Testing Program (PPT), and Coriell Institute (CI). qHTS viability in 3D culture: Cells were assayed in phenol red-free growth media at a density of 1,000 cells/well, with the exception of Daoy, and SH-N-SH which were assayed at 1,500 cells/ well. Thirty muL of cells were dispensed into 384-well, ULA, round bottom plates (Corning) using a Multidrop dispenser. Plates were spun down at 1,000 rpm for 1 min and incubated at 37 degrees C, 5% CO2, under a humidified atmosphere for either 24 (Daoy) or 48 hours (all other cell lines) to allow spheroid formation. Ninety-two nanoliter of compounds and controls (neutral control DMSO or positive control bortezomib at final concentrations of 0.5 µM) were subsequently transferred via GNF Pintool. Plates were sealed using a breathable seal (Diversified Biotech, Dedham, MA) and incubated for 72 hours at 37 degrees C. Spheroid viability was first determined by high-content imaging using Hoechst 33342 and Propidium Iodide (PI, ThermoFisher Scientific), followed by addition of CellTiter-Glo 3D (Promega). Specifically, 3 µL/well of PBS containing a 1:500 dilution of both dyes was dispensed using Multidrop. Dyes were incubated for 1 hour before imaging using the Celigo Image Cytometer. Then, 20 µl of CellTiter-Glo 3D were added per well. Plates were incubated for 30 min at RT on a VWR microplate shaker (300 rpm) and analyzed for luminescence intensity using a ViewLux High-throughput CCD imager equipped with clear filters. Image analysis was done using the Celigo Tumorsphere 1+2+3 application software as previously described. Briefly, spheroids were first identified using bright-field image segmentation, and then the fluorescent intensities of PI and Hoechst 3342 were obtained using red (EX: 531/40 nm, EM: 629/53 nm) and blue (EX: 377/50 nm, EM: 470/22 nm) filters, respectively. The data were exported to Excel, and the average fluorescent intensities were used to calculate the ratio of PI over Hoechst, which was used to quantify viability. Percent activity based on neutral and positive control bortezomib was derived.

Structure (SMILES)	Potency
CC[C@H]1CN2CCc3cc(OC)c(OC)cc3[C@@H]2C[C@@H]1C[C@H]1NCCc2cc(OC)c(OC)cc21	0.0722 µM (active)
COc1c(C)c2c(c(O)c1C/C=C(\C)CCC(=O)O)C(=O)OC2	0.722 µM (active)
CC[C@]1(O)C[C@@H]2CN(CCc3c([nH]c4ccccc34)[C@@](C(=O)OC)(c3cc4c(cc3OC)N(C)[C@H]3[C@@](O)(C(=O)OC)[C@H](OC(C)=O)[C@]5(CC)C=CCN6CC[C@]43[C@@H]65)C2)C1	0.0406 µM (active)
CC(NCc1ccc2c(c1)nc(NC(=O)c1ccc(-c3cn[nH]c3)s1)n2CC(C)(C)O)C(C)(C)C (stereo unspecified)	0.162 µM (active)
CC1(C)O[C@@H]2C[C@@H]3[C@H]4C[C@@H](F)C5=CC(=O)C=C[C@]5(C)[C@@]4(F)[C@@H](O)C[C@]3(C)[C@]2(C(=O)CO)O1	0.574 µM (active)
COC(=O)Nc1nc2ccc(Sc3ccccc3)cc2[nH]1	0.574 µM (active)

Source: PubChem BioAssay AID1347136 (National Center for Advancing Translational Sciences (NCATS), 2019)
